“And” between values parts separate entries of the source, which are not always exact repeats. Identical values can stand only once. Records with an inconclusive call do not appear. A call without a number means that no potency is given here. The source made the active and inactive calls. Unless noted, calls follow the shape of the dose curve; as a rule, active = well fitted curve in the direction sought with a large enough effect in the repeat runs; inconclusive = weak or mixed curves; inactive = no such curve, though single readings can be large; an effect the other way counts as inactive or inconclusive. Positions of bridges follow the written chain, without caps; N, C: chain ends. Non-standard residues stand in square brackets, D forms with d. Residues, ends and D or L forms follow the SMILES beside them. ξ: configuration not given here. *: point of attachment. d(aThr) = C[C@@H](O)[C@@H](N)C(=O)O; ξThr(3R) = C[C@@H](O)C(N)C(=O)O; X3 = CC[C@@H](C)CCCCC(=O)*; dDab = NCC[C@@H](N)C(=O)O
Experiments:
[1] = qHTS assay to test for compound auto fluorescence at 535 nm (green) in HEK293 cells (AID 720680)
[2] = qHTS assay to test for compound auto fluorescence at 460 nm (blue) in HEK293 cell free culture (AID 720681)
How it was run: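 Blue fluorescence (Ex 405/Em 460 nm, triamterene-equivalent) was read immediately after pin transfer of compound or DMSO into medium (DMEM, 10% FBS) without cells.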

[3] = qHTS assay to test for compound auto fluorescence at 535 nm (green) in HEK293 cell free culture (AID 720682)
How it was run: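 Fluorescein serves as the green reference fluorophore; each compound's intrinsic emission at 535 nm (excitation 485 nm) is reported as an equivalent amount of that dye, measured in serum-containing DMEM without cells.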

[4] = qHTS assay to test for compound auto fluorescence at 590 nm (red) in HEK293 cell free culture (AID 720683)
How it was run: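 Red-channel autofluorescence of compounds in culture medium (DMEM, 10% FBS), no cells, measured at 540/590 nm. Rose Bengal sodium is the reference fluorophore for equivalence.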

[5] = qHTS assay to test for compound auto fluorescence at 590 nm (red) in HepG2 cell free culture (AID 720684)
How it was run: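 Steps: dispense MEM/10% FBS medium, no cells; pin compound or DMSO vehicle; read red channel, Ex/Em 540/590 nm. Output given as Rose Bengal sodium equivalents.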

[6] = qHTS assay to test for compound auto fluorescence at 460 nm (blue) in HepG2 cell free culture (AID 720685)
How it was run: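 Compound (23 nL) or DMSO pinned into cell-free MEM with 10% FBS; blue fluorescence read at 405/460 nm excitation/emission, expressed as auto-fluorescence equivalency to triamterene.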

[7] = qHTS assay to test for compound auto fluorescence at 535 nm (green) in HepG2 cell free culture (AID 720686)
[8] = qHTS assay to test for compound auto fluorescence at 460 nm (blue) in HepG2 cells (AID 720687)
How it was run: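 Blue-channel autofluorescence (Ex/Em 405/460 nm, triamterene-equivalent) was measured after 1 hr compound exposure at 37 C, 5% CO2. Cells were HepG2, plated overnight at 37 C in MEM plus 10% FBS.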

[9] = qHTS assay for identifying genotoxic compounds that show differential cytotoxicity against isogenic chicken DT40 cell lines with known DNA damage response pathways - wild type cell line (AID 743012); also: nearly all actives have a fitted effect of over 60% in size; also: potency is read from the fitted curve at half-maximal effect
How it was run: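 Wild type DT40, 300 cells/well, ~0.5 h settle at 37 C/5% CO2; compounds in DMSO added by pintool; 40 h at 37 C/5% CO2; CellTiter-Glo, 30 min RT; luminescence.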

[10] = qHTS assay for identifying genotoxic compounds that show differential cytotoxicity against isogenic chicken DT40 cell lines with known DNA damage response pathways - Rad54/Ku70 mutant cell line (AID 743015); also: nearly all actives have a fitted effect of over 60% in size; also: potency is read from the fitted curve at half-maximal effect
[11] = qHTS assay to identify small molecule antagonists of the androgen receptor (AR) signaling pathway - cell viability counter screen (AID 743033; also: nearly all actives have a fitted effect of over 45% in size; also: potency is read from the fitted curve at half-maximal effect)
[12] = molecular target: Androgen receptor (Homo sapiens) (UniProt P10275); assay: qHTS assay to identify small molecule agonists of the androgen receptor (AR) signaling pathway using the MDA cell line (AID 743040; also: nearly all actives have a fitted effect of over 20% in size; also: potency is read from the fitted curve at half-maximal effect)
How it was run: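 Cells plated, 5 h at 37C/0% CO2; compound or DMSO pinned; 16 h at 37C; ONE-Glo added; luminescence measured after 30 min at room temperature. Reporter line: MDA-kb2 with MMTV-luciferase responsive to AR and GR.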

[13] = qHTS assay to identify small molecule antagonists of the androgen receptor (AR) signaling pathway using the MDA cell line - cell viability counter screen (AID 743041; also: nearly all actives have a fitted effect of over 45% in size; also: potency is read from the fitted curve at half-maximal effect)
How it was run: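 Cells were plated at 3,000 per well and left 5 h. Compounds in DMSO were then pinned in, followed by R1881. After 16 h at 37C, CellTiter-Fluor fluorescence gave viability.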

[14] = molecular target: Androgen receptor (Homo sapiens) (UniProt P10275); assay: qHTS assay to identify small molecule antagonists of the androgen receptor (AR) signaling pathway using the MDA cell line (AID 743042; also: nearly all actives have a fitted effect of over 55% in size; also: potency is read from the fitted curve at half-maximal effect)
How it was run: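 Antagonist mode: compounds plus R1881 agonist added to MDA-kb2 AR-luc cells, incubated 16 h at 37C. Luciferase reporter luminescence quantified, with multiplexed CellTiter-Fluor readout for cell viability.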

[15] = qHTS assay to identify small molecule antagonists of the glucocorticoid receptor (GR) signaling pathway - cell viability counter screen (AID 720693); also: nearly all actives have a fitted effect of over 55% in size; also: potency is read from the fitted curve at half-maximal effect
[16] = qHTS assay for identifying genotoxic compounds that show differential cytotoxicity against isogenic chicken DT40 cell lines with known DNA damage response pathways - Rev3 mutant cell line (AID 743014); also: nearly all actives have a fitted effect of over 55% in size; also: potency is read from the fitted curve at half-maximal effect
[17] = molecular target: Glucocorticoid receptor (Homo sapiens) (UniProt P04150); assay: qHTS assay to identify small molecule agonists of the glucocorticoid receptor (GR) signaling pathway (AID 720691; active = well fitted activation curve with a large enough effect in the signal ratio in the repeat runs, not every such curve was filed as active; the % refers to the signal ratio); conditions: GR-bla HeLa, beta-lactamase reporter ratio, 18 h; activation: at 62.4 µM (top of the series)
How it was run: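 Fluorescence intensity from LiveBLAzer B/G FRET substrate (2 h, room temperature) reports beta-lactamase expression driven by the glucocorticoid response element in GR-bla HeLa cells after 18 h compound exposure at 37 C.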

[18] = molecular target: Androgen receptor (Homo sapiens) (UniProt P10275); assay: qHTS assay to identify small molecule agonists of the androgen receptor (AR) signaling pathway (AID 743036; active = well fitted activation curve with a large enough effect in the signal ratio in the repeat runs, with a control signal flat, not every such curve was filed as active; the % refers to the signal ratio; also: potency is read from the fitted curve at half-maximal effect)
How it was run: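 Fluorescence from a beta-lactamase FRET substrate served as read-out in AR-UAS-bla GripTite HEK293 cells. Cells were treated with DMSO-dissolved compounds for 16 h at 37C, then with LiveBLAzer B/G substrate for 2 h at room temperature.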

[19] = molecular target: Androgen receptor (Homo sapiens) (UniProt P10275); assay: qHTS assay to identify small molecule antagonists of the androgen receptor (AR) signaling pathway (AID 743035; active = well fitted inhibition curve with a large enough effect in the signal ratio in the repeat runs, not every such curve was filed as active; the % refers to the signal ratio; also: potency is read from the fitted curve at half-maximal effect)
How it was run: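 Fluorescence from a beta-lactamase FRET substrate (LiveBLAzer B/G, 2 h, room temperature) measured inhibition of R1881-stimulated signaling in GeneBLAzer AR-UAS-bla HEK293 cells exposed to compound for 16 h at 37C.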

[20] = molecular target: Glucocorticoid receptor (Homo sapiens) (UniProt P04150); assay: qHTS assay to identify small molecule antagonists of the glucocorticoid receptor (GR) signaling pathway (AID 720692; active = well fitted inhibition curve with a large enough effect in the signal ratio in the repeat runs, not every such curve was filed as active; the % refers to the signal ratio)
How it was run: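 HeLa GR-bla cells; cmpd + dex 5 nM final, 18 h 37 C; LiveBLAzer B/G FRET substrate 2 h RT; fluorescence intensity read. Antagonist mode, qHTS.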

Sequence of Glucocorticoid receptor (Homo sapiens) (P04150 whole entry, looked up): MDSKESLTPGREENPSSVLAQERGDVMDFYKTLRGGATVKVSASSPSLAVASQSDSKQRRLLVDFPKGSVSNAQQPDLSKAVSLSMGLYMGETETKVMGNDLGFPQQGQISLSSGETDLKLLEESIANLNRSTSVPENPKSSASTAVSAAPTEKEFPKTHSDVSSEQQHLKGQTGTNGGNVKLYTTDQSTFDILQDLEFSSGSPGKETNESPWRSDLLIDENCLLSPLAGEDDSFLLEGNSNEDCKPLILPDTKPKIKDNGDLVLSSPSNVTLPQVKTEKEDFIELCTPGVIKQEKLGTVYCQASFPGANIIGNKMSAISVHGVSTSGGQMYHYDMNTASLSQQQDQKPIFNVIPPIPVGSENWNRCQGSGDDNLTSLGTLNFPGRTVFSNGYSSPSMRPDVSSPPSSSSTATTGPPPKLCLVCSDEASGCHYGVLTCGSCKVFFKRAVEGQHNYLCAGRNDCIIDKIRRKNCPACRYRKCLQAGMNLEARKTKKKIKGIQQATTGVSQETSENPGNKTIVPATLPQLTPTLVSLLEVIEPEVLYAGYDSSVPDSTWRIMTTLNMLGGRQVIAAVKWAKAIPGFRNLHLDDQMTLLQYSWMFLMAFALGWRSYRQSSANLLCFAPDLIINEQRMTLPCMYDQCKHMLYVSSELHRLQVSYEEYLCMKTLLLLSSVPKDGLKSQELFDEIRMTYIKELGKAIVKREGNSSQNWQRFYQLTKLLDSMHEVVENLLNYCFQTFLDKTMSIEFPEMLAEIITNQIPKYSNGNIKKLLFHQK
Sequence of Androgen receptor (Homo sapiens) (P10275 whole entry, looked up): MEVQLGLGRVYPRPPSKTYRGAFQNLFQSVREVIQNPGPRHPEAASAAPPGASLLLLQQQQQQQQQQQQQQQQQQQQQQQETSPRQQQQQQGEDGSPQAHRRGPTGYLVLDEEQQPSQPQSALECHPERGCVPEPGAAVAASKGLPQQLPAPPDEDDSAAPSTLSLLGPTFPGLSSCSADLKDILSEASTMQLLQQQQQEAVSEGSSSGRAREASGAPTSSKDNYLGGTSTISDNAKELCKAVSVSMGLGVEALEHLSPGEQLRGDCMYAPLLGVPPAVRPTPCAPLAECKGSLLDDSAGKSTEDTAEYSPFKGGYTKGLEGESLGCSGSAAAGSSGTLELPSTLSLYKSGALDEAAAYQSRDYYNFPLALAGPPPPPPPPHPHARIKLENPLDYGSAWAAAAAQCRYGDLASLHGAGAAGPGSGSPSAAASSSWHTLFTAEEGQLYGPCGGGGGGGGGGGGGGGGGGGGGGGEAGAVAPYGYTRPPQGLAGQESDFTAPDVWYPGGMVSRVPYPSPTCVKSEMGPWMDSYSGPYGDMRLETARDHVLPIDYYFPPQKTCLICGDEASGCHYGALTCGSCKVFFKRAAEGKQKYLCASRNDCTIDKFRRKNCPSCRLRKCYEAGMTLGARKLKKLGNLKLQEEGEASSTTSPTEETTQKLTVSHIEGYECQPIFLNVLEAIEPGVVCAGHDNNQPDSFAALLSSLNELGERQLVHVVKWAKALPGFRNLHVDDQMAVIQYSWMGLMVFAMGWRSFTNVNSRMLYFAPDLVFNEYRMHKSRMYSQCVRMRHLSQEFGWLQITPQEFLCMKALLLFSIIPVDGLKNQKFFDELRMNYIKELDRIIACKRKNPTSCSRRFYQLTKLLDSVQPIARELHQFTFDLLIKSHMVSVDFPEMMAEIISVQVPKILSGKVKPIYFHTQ

| SMILES | Potency [1] | Potency [2] | Potency [3] | Potency [4] | Potency [5] | outcome [6] | Potency [7] | outcome [8] | Potency [9] | Potency [10] | Potency [11] | Potency [12] | Potency [13] | Potency [14] | Potency [15] | Potency [16] | Potency [17] | Potency [18] | Potency [19] | Potency [20] |
| --- | --- | --- | --- | --- | --- | --- | --- | --- | --- | --- | --- | --- | --- | --- | --- | --- | --- | --- | --- | --- |
| CCOc1ccc(N=Nc2ccc(N)cc2N)cc1 | inactive | inactive | inactive | inactive | inactive | inactive | inactive | inactive | 23.7 µM (active) | 21.1 µM (active) | inactive | 0.473 µM (active) | 15 µM (active) | inactive | – | – | – | – | – | – |
| CCCCC[C@H](O)/C=C/[C@H]1[C@H](O)CC(=O)[C@@H]1CCCCCCC(=O)O | inactive | inactive | inactive | inactive | inactive | inactive | inactive | inactive | – | – | – | – | inactive | – | inactive | inactive | – | – | – | – |
| C=C1C(=O)O[C@H]2[C@H]1CC/C(C)=C\CC[C@@]1(C)O[C@@H]21 | inactive | inactive | inactive | inactive | inactive | inactive | inactive | inactive | 2.98 µM (active) | 4.22 µM (active) | 23.9 µM (active) | inactive | – | 6.68 µM (active) | – | 2.98 µM (active) | – | – | – | – |
| NC[C@@H]1O[C@H](O[C@H]2[C@@H](O)[C@H](O[C@@H]3[C@@H](O)[C@H](N)C[C@H](N)[C@H]3O[C@H]3O[C@H](CN)[C@@H](O)[C@H](O)[C@H]3N)O[C@@H]2CO)[C@H](N)[C@@H](O)[C@@H]1O | inactive | inactive | inactive | inactive | inactive | inactive | inactive | inactive | inactive | inactive | – | – | inactive | – | inactive | – | – | – | – | – |
| O=C[C@H](O)[C@@H](O)[C@H](O[C@H]1O[C@H](CO)[C@@H](O[C@H]2O[C@H](CO)[C@@H](O)[C@H](O)[C@H]2O)[C@H](O)[C@H]1O)[C@H](O)CO | inactive | inactive | inactive | inactive | inactive | inactive | inactive | – | inactive | inactive | inactive | 1.68 µM (active) | inactive | inactive | inactive | inactive | inactive | 7.56 µM (active) | – | – |
| O=C1CSC2(CCN(CCCN3c4ccccc4Sc4ccc(Cl)cc43)CC2)N1 | inactive | inactive | inactive | inactive | inactive | inactive | inactive | inactive | 5.96 µM (active) | 8.41 µM (active) | – | inactive | inactive | – | – | 7.5 µM (active) | – | – | 21.3 µM (active) | – |
| CC(C)C(=O)OCC(=O)[C@@]12O[C@H](C3CCCCC3)O[C@@H]1C[C@H]1[C@@H]3CCC4=CC(=O)C=C[C@]4(C)[C@H]3[C@@H](O)C[C@@]12C | inactive | inactive | inactive | inactive | inactive | inactive | inactive | inactive | – | – | inactive | – | inactive | – | – | inactive | – | – | – | – |
| CCCC(=O)N1CCCN(c2nc(N)c3cc(OC)c(OC)cc3n2)CC1 | inactive | inactive | inactive | inactive | inactive | – | inactive | inactive | inactive | inactive | – | inactive | inactive | inactive | inactive | inactive | – | inactive | inactive | – |
| Cc1ccc(S(=O)(=O)NC(=O)N[C@@H](C)Cc2ccccc2)cc1 | inactive | inactive | inactive | inactive | inactive | – | inactive | inactive | inactive | inactive | inactive | – | inactive | – | inactive | – | – | – | – | – |
| CC(C)CN(C[C@@H](O)[C@H](Cc1ccccc1)NC(=O)O[C@H]1CO[C@H]2OCC[C@H]21)S(=O)(=O)c1ccc(N)cc1 | inactive | inactive | inactive | inactive | inactive | – | inactive | inactive | – | 29.8 µM (active) | inactive | – | inactive | – | inactive | inactive | inactive | – | – | – |
| CCCCCCCN(CC)CCCC(O)c1ccc(NS(C)(=O)=O)cc1 (stereo not given) | inactive | inactive | inactive | – | inactive | inactive | inactive | inactive | 23.7 µM (active) | 26.6 µM (active) | inactive | – | inactive | – | inactive | 26.6 µM (active) | inactive | – | – | inactive |
| OC[C@H]1O[C@@H](n2cnc3c2NC=NC[C@H]3O)C[C@@H]1O | inactive | inactive | inactive | – | inactive | inactive | inactive | inactive | inactive | inactive | inactive | – | inactive | – | inactive | inactive | inactive | – | – | inactive |
| CC[C@@H](C)CCCCC(=O)N[C@H](CCN)C(=O)N[C@@H](C(=O)N[C@H](CCN)C(=O)N[C@@H]1CCNC(=O)C([C@@H](C)O)NC(=O)[C@@H](CCN)NC(=O)[C@@H](CCN)NC(=O)[C@@H](CC(C)C)NC(=O)[C@@H](Cc2ccccc2)NC(=O)[C@@H](CCN)NC1=O)[C@@H](C)O (stereo partly drawn) (X3-[dDab][d(aThr)][dDab][dDab][dDab][dF][dL][dDab][dDab][ξThr(3R)]; lactam 4-C) | inactive | inactive | inactive | inactive | inactive | – | inactive | inactive | inactive | – | inactive | – | inactive | – | inactive | – | inactive | – | – | inactive |
| CCC(C)[C@H]1O[C@]2(C=C[C@@H]1C)C[C@@H]1C[C@@H](C/C=C(\C)[C@@H](O[C@H]3C[C@H](OC)[C@@H](O[C@H]4C[C@H](OC)[C@H](NC(C)=O)[C@H](C)O4)[C@H](C)O3)[C@@H](C)/C=C/C=C3\CO[C@@H]4[C@H](O)C(C)=C[C@@H](C(=O)O1)[C@]34O)O2 (stereo not given in full) | inactive | inactive | inactive | inactive | inactive | – | inactive | inactive | 841 nM (active) and 1.68 µM (active) | 1.68 µM (active) and 3.35 µM (active) | inactive | – | – | – | 7.56 µM (active) and 19 µM (active) | 1.33 µM (active) and 2.98 µM (active) | inactive | – | – | – |

— PubChem BioAssay (Tox21)
